Records with an inconclusive call do not appear. The source made the active and inactive calls. Unless noted, the call rests on the fitted dose curve; in most records, active means well fitted curve in the direction sought with a large enough effect in the repeat runs; inconclusive means weak or mixed curves; inactive means no such curve, though single readings can be large; an effect the other way counts as inactive or inconclusive.
Tests used:
[1] = A CellTox Green Cytotoxicity Assay to monitor cytotoxicity in HEK293 cells - 16 hour (AID 1224888); further: nearly all actives have a fitted effect of over 35% in size
Summary of the method: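 Real-time, in one plate: 600 HEK293 cells/well with dead-cell DNA dye, pinned compound after 5 h, 37 C incubation over 40 h; viable cells give no appreciable fluorescence.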

[2] = qHTS RealTime-Glo MT Cell Viability Assay in HepG2 cells - 0 hour (AID 1224889); further: nearly all actives have a fitted effect of over 50% in size; further: potency means the concentration at half of the fitted maximal effect
Summary of the method: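 HepG2 suspension premixed with RealTime-Glo reagents is plated at 600 cells per well and left 5 h at 37 C/5% CO2. Compounds in DMSO then go in, and bioluminescence reflecting viable cell number is recorded over 40 h.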

[3] = A CellTox Green Cytotoxicity Assay to monitor cytotoxicity in HepG2 cells - 8 hour (AID 1224890); further: nearly all actives have a fitted effect of over 45% in size
Summary of the method: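 Cytotoxicity was tracked as dead-cell DNA fluorescence in HepG2 cells treated with test compounds at 37 C; each time-point value comes from one kinetic series spanning 0, 8, 16, 24, 32 and 40 h.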

[4] = qHTS assay to identify small molecule antagonists of the estrogen receptor alpha (ER-alpha) signaling pathway using the BG1 cell line in the presence of 0.1 nM 17-beta-estradiol - cell viability counter screen (AID 1259241); further: nearly all actives have a fitted effect of over 40% in size
Summary of the method: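 In this screen, hormone-deprived VM7Luc4E2 cells were seeded at 4,000 per well, dosed with compound and 0.1 nM estradiol final, and incubated 22 hr at 37C and 5% CO2; fluorogenic live-cell protease signal reported viability.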

[5] = qHTS assay to identify small molecule antagonists of the androgen receptor (AR) signaling pathway using the MDA cell line in the presence of 0.5 nM R1881 - cell viability counter screen (AID 1259242); further: nearly all actives have a fitted effect of over 45% in size
Summary of the method: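 Cells seeded at 3,000/well and allowed 5 hr at 37C, 0% CO2 before compound transfer and R1881 (0.5 nM final) addition; 16 hr later, live-cell protease fluorescence indicated cytotoxicity.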

[6] = target: Estrogen receptor (Homo sapiens) (UniProt P03372); test: qHTS assay to identify small molecule antagonists of the estrogen receptor alpha (ER-alpha) signaling pathway using the BG1 cell line in the presence of 0.1 nM 17-beta-estradiol (AID 1259244); further: nearly all actives have a fitted effect of over 50% in size
Summary of the method: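 Luciferase signal from VM7Luc4E2 ERE-reporter cells, co-dosed with test compound and 0.1 nM final 17beta-estradiol for 22 h, read with ONE-Glo.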

[7] = qHTS assay to identify small molecule phospholipidosis (PLD) inducers (AID 1259344; active means well fitted curve in the direction sought with a large enough effect; an effect the other way counts as inactive or inconclusive)
Summary of the method: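 After 4 h attachment on collagen I, HepG2 cells were dosed with compound alongside LipidTOX Red, kept 24 h at 37 C, fixed, and imaged for lamellar phospholipid pits.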

[8] = qHTS assay to identify small molecule HDAC inhibitors (AID 1259364);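 further: wild-type HCT-116 cells with endogenous class I/II HDAC activity; top concentration of the series differs between compounds; nearly all actives have a fitted effect of over 45% in size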
Summary of the method: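 HCT-116 wt cells, 1,500/well, overnight attach. Compounds (DMSO) 2 h, 37 °C. HDAC-Glo I/II, 30 min RT. Luminescence.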

[9] = qHTS assay to identify small molecule HDAC inhibitors - cell viability counter screen (AID 1259365); further: series mostly up to about 92 µM; nearly all actives have a fitted effect of over 50% in size
Summary of the method: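 Measured quantity is CellTiter-Glo luminescence from wild-type HCT-116 cells after compound incubation of 2hr at 37C, 5% CO2; reagent developed 30min at room temperature.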

[10] = qHTS assay to identify small molecule agonists of the sonic hedgehog signaling (Shh) pathway - cell viability counter screen (AID 1259366); further: nearly all actives have a fitted effect of over 50% in size
Summary of the method: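 In quantitative high-throughput format, 3T3 Gli1-Luc cells were exposed to compounds for 24hr and multiplexed for viability using CellTiter-Fluor, incubated 1hr at 37C before the fluorescence read.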

[11] = qHTS assay to identify small molecule antagonists of the sonic hedgehog signaling (Shh) pathway - cell viability counter screen (AID 1259367); further: nearly all actives have a fitted effect of over 55% in size
Summary of the method: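 Conditioned medium drove Shh signaling in 3T3 Gli1-Luc cells exposed to compounds at 37C and 5% CO2. Viability was determined from CellTiter-Fluor fluorescence, with reagent incubated 1 hr after 23 hr of treatment.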

[12] = qHTS assay to identify small molecule agonists of the sonic hedgehog signaling (Shh) pathway (AID 1259368; calls by dose curve;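 further: NIH/3T3-derived 3T3Gli1-Luc cells carrying a stable Gli1-driven firefly luciferase reporter; series mostly up to about 92 µM; nearly all actives have a fitted effect of over 15% in size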)
Summary of the method: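 Following a 24 hr incubation with DMSO-dissolved compounds at 37 C, 5% CO2, Gli1-Luc NIH/3T3-derived cells received luciferase reagent for 30 min at room temperature prior to luminescence measurement.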

[13] = qHTS assay to identify small molecule antagonists of the sonic hedgehog signaling (Shh) pathway (AID 1259369; calls by dose curve; further: nearly all actives have a fitted effect of over 45% in size)
Summary of the method: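 Read-out is luminescence from a firefly luciferase gene controlled by the Gli1 response element, in 3T3Gli1-Luc cells pre-incubated 4hr then exposed to compounds and conditioned medium for 24hr.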

[14] = target: Estrogen receptor beta (Homo sapiens) (UniProt Q92731); test: qHTS assay to identify small molecule agonists of the estrogen receptor beta (ER-beta) signaling pathway (AID 1259377; active means well fitted activation curve with a large enough effect in the signal ratio in the repeat runs, not every such curve was filed as active; the % refers to the signal ratio)
Summary of the method: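 Reporter cells (HEK293T, ER-beta-UAS-bla) receive compounds or DMSO after a 6 hr pre-incubation. They then incubate 16 hr at 37C/5% CO2, and fluorescence from LiveBLAzer B/G substrate is measured after 2 hours at room temperature.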

[15] = target: Estrogen receptor beta (Homo sapiens) (UniProt Q92731); test: qHTS assay to identify small molecule antagonists of the estrogen receptor beta (ER-beta) signaling pathway (AID 1259378; active means well fitted inhibition curve with a large enough effect in the signal ratio in the repeat runs, not every such curve was filed as active; the % refers to the signal ratio)
Summary of the method: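 ER-beta-UAS-bla HEK293T (GripTite) cells in 2% charcoal-stripped FBS medium were preincubated 6 hr at 37C, dosed with compound, then stimulated with 1 nM E2 (final) for 16 hr; beta-lactamase reporter read by B/G FRET fluorescence after 2 hr substrate loading.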

[16] = qHTS assay to identify small molecule agonists of the androgen receptor (AR) signaling pathway in the presence of an antagonist - cell viability counter screen (AID 1259379);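 further: MDA-kb2 human breast cancer cells carrying an MMTV luciferase reporter; series mostly up to about 92 µM; nearly all actives have a fitted effect of over 25% in size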
Summary of the method: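 Each compound was tested at 15 concentrations on MDA-kb2 cells in the presence of 3.0uM nilutamide. Viability was measured by CellTiter-Fluor fluorescence after a 16 hr incubation at 37C in a CO2-free atmosphere.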

[17] = target: Androgen receptor (Homo sapiens) (UniProt P10275); test: qHTS assay to identify small molecule antagonists of the androgen receptor (AR) signaling pathway using the MDA cell line in the presence of 0.5 nM R1881 (AID 1259243); further: nearly all actives have a fitted effect of over 50% in size
Summary of the method: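 Luminescence from an AR/GR-responsive MMTV-luciferase construct in MDA-kb2 breast carcinoma cells, read 30 min after ONE-Glo, following 16 hr co-treatment with compounds and 0.5 nM R1881.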

[18] = qHTS assay to identify small molecule agonists of the estrogen receptor beta (ER-beta) signaling pathway - cell viability counter screen (AID 1259380); further: nearly all actives have a fitted effect of over 30% in size
Summary of the method: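 Compounds dissolved in DMSO were pin-transferred onto ER-beta-UAS-bla HEK293T cells that had settled 6 hr, and exposure ran 16 hr at 37C. Following the reporter read, CellTiter-Glo luminescence after 30 min at room temperature indicated cytotoxicity.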

[19] = target: Androgen receptor (Homo sapiens) (UniProt P10275); test: qHTS assay to identify small molecule agonists of the androgen receptor (AR) signaling pathway in the presence of an antagonist (AID 1259381; calls by dose curve; further: nearly all actives have a fitted effect of over 15% in size)
Summary of the method: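 Plated MDA-kb2 cells (3,000/well) were pre-incubated 5hr, given nilutamide (3.0uM final) or buffer, then dosed with compounds in DMSO at 15 concentrations. Luciferase activity was quantified by luminescence after 16hr at 37C.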

[20] = qHTS assay to identify small molecule antagonists of the estrogen receptor beta (ER-beta) signaling pathway - cell viability counter screen (AID 1259382); further: series mostly up to about 92 µM; nearly all actives have a fitted effect of over 55% in size
Summary of the method: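 CellTiter-Glo ATP luminescence measured after the LiveBLAzer read in the same wells; ER-beta-UAS-bla HEK293T cells, 16 hr compound treatment with 1nM 17-beta-estradiol agonist at 37C, 5% CO2.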
On the % scale 0 is the no-effect control and ±100 the full control effect.

Chain of Estrogen receptor beta (Homo sapiens) (Q92731 whole entry, looked up): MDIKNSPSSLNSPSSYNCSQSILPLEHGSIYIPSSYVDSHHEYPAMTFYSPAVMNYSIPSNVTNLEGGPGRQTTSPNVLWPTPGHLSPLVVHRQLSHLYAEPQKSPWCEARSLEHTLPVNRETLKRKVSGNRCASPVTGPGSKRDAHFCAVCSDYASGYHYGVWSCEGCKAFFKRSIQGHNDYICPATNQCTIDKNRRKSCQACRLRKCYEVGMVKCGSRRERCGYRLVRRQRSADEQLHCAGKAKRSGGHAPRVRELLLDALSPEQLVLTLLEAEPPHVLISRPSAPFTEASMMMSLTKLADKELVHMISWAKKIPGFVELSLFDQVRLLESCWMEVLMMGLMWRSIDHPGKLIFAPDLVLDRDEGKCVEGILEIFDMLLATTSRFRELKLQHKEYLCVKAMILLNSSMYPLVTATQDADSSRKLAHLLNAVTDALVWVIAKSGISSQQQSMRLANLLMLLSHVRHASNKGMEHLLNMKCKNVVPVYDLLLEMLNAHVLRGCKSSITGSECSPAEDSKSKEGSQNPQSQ
Chain of Androgen receptor (Homo sapiens) (P10275 whole entry, looked up): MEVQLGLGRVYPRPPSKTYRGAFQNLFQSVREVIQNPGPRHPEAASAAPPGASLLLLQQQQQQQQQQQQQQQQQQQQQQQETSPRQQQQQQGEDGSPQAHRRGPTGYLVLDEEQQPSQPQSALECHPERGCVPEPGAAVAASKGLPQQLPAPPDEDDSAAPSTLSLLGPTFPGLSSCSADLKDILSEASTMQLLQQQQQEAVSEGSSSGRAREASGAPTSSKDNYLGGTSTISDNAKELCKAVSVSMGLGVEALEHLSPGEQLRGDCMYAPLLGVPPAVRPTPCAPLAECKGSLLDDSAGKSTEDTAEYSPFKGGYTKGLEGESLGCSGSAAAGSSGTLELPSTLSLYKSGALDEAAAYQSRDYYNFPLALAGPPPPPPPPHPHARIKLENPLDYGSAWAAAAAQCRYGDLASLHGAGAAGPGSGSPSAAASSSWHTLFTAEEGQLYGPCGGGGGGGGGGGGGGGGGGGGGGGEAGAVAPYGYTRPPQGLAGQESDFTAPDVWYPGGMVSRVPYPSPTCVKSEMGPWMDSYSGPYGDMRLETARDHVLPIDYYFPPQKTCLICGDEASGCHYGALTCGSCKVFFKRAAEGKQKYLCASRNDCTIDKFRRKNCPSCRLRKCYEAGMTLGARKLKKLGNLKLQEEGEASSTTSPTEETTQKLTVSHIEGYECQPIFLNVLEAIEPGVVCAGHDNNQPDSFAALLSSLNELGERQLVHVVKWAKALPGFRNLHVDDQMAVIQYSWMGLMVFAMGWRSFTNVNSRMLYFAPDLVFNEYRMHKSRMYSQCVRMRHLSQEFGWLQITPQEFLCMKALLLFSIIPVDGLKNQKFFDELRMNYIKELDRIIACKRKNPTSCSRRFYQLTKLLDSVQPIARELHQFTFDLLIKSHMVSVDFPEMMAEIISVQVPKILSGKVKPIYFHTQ
Chain of Estrogen receptor (Homo sapiens) (P03372 whole entry, looked up): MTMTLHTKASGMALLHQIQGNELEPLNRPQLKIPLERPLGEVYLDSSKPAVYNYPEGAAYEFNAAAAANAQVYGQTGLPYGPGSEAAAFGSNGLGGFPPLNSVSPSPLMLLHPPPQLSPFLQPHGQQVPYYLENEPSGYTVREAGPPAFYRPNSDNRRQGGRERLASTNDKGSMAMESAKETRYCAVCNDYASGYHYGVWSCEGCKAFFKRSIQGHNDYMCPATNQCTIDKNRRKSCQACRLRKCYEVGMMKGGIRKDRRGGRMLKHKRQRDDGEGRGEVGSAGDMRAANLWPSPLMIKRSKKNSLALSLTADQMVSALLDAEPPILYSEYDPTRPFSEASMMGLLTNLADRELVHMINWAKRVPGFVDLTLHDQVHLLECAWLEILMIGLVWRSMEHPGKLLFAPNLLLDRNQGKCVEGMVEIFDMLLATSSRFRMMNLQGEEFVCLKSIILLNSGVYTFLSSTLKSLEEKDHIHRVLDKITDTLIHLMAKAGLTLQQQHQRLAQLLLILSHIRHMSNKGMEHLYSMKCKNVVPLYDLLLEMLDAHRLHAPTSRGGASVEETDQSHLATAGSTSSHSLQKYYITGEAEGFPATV

CC1c2ccccc2CN1NC(=O)c1ccc(Cl)c(S(N)(=O)=O)c1 (stereo not drawn)
inactive: Potency [1] | Potency [2] | Potency [3] | outcome [4] | outcome [5] | outcome [6] | PLD induction [7] -1.83% [at 1.53 µM] | Potency [8] | outcome [9] | outcome [10] | outcome [11] | outcome [12] | Potency [13] | Potency [14] | Potency [15] | outcome [16]

CCO
inactive: Potency [1] | Potency [2] | Potency [3] | outcome [4] | outcome [5] | Potency [17] | outcome [6] | Potency [8] | outcome [9] | outcome [10] | outcome [11] | outcome [12] | Potency [13] | Potency [14] | Potency [15] | outcome [18] | outcome [19] | outcome [20]

O=C(CCCCC(=O)Nc1c(I)cc(I)c(C(=O)O)c1I)Nc1c(I)cc(I)c(C(=O)O)c1I
inactive: Potency [1] | Potency [2] | Potency [3] | outcome [4] | outcome [5] | outcome [6] | outcome [7] | Potency [8] | outcome [9] | outcome [10] | outcome [11] | outcome [12] | Potency [13] | outcome [16] | outcome [18] | outcome [20]

N[C@@H](CSCCCO)C(=O)O
inactive: activity change [1] 3.31% [at 15.8 µM, stronger effect = higher value] | activity change, negative = cytotoxicity [2] -0.41% [at 15.8 µM] | cytotoxicity increase [3] -14.5% [at 15.8 µM] | activity change, negative = cytotoxicity [4] -2.4% [at 19 µM] | viability change, negative = cytotoxic [5] 2.53% [at 19 µM] | activity, negative = inhibition [17] -8.92% [at 19 µM] | activity change, negative = inhibition [6] -4.57% [at 19 µM] | outcome [7] | activity change, negative = inhibition [8] -2.63% [at 19 µM] | viability change, negative = cytotoxic [11] 1.48% [at 19 µM] | activity change [12] 0.782% [at 18.9 µM] | activation [14] -2.61% [at 19 µM] | activity, negative = inhibition [15] 0.481% [at 19 µM] | activity change, negative = cytotoxicity [16] -1.46% [at 19 µM] | activity change, negative = cytotoxicity [18] 7.76% [at 19 µM] | activation [19] -0.115% [at 19 µM] | activity change, negative = cytotoxicity [20] 8.62% [at 19 µM]

CCO[Si](CC)(OCC)OCC
inactive: Potency [1] | Potency [2] | Potency [3] | outcome [4] | outcome [5] | Potency [17] | outcome [6] | Potency [8] | outcome [10] | outcome [11] | Potency [13] | Potency [14] | Potency [15] | outcome [16] | outcome [18] | outcome [19] | outcome [20]

CC(C)C[C@@H]1[C@H](c2ccccc2)OC(=O)N1CCCN1CCCCCC1
inactive: Potency [1] | Potency [2] | Potency [3] | outcome [4] | outcome [5] | Potency [17] | outcome [6] | Potency [8] | outcome [9] | outcome [10] | outcome [11] | Potency [13] | Potency [14] | Potency [15] | outcome [16] | outcome [18] | outcome [19] | outcome [20]

N#CCC(=O)NN
inactive: Potency [1] | Potency [2] | Potency [3] | outcome [4] | outcome [5] | outcome [6] | outcome [7] | Potency [8] | outcome [9] | outcome [10] | outcome [11] | outcome [12] | Potency [13] | outcome [18] | outcome [20]

C=CCOC(=O)CCCCCC
inactive: Potency [1] | Potency [2] | Potency [3] | outcome [4] | outcome [5] | Potency [17] | outcome [9] | outcome [11] | outcome [12] | Potency [13] | Potency [14] | Potency [15] | outcome [16] | outcome [18] | outcome [19] | outcome [20]

CC(=O)CC(=O)Nc1ccc(C)cc1C
inactive: Potency [1] | Potency [2] | Potency [3] | outcome [4] | outcome [5] | Potency [17] | Potency [8] | outcome [9] | outcome [10] | outcome [11] | Potency [14] | Potency [15] | outcome [18] | outcome [19] | outcome [20]

Cc1ccc(C(=O)O)cc1[N+](=O)[O-]
inactive: Potency [1] | Potency [2] | Potency [3] | outcome [4] | outcome [5] | Potency [17] | outcome [6] | outcome [9] | outcome [10] | outcome [11] | outcome [12] | Potency [13] | Potency [14] | Potency [15] | outcome [16] | outcome [18] | outcome [19] | outcome [20]

O=C(CCCl)NCCc1ccccc1
inactive: Potency [1] | Potency [2] | Potency [3] | outcome [4] | outcome [5] | Potency [17] | outcome [6] | Potency [8] | outcome [9] | outcome [10] | outcome [11] | outcome [12] | Potency [13] | Potency [14] | Potency [15] | outcome [18] | outcome [19] | outcome [20]

COCCc1ccccn1
inactive: Potency [1] | Potency [2] | Potency [3] | outcome [4] | outcome [5] | Potency [17] | outcome [6] | outcome [9] | outcome [10] | outcome [11] | outcome [12] | Potency [13] | outcome [16] | outcome [18] | outcome [19]

C[C@]12CCC(=O)C=C1CC[C@H]1[C@@H]3CC[C@](O)(C(=O)CO)[C@@]3(C)C[C@H](O)[C@@]12F
active: Potency [2] 2130 nM
inactive: Potency [1] | Potency [3] | outcome [4] | outcome [5] | outcome [6] | outcome [7] | Potency [8] | outcome [10] | outcome [11] | outcome [12] | Potency [13] | Potency [14] | Potency [15] | outcome [18] | outcome [20]

CC(=O)O[C@H]1C[C@@H]2CC[C@@]1(C)C2(C)C
inactive: Potency [1] | Potency [2] | Potency [3] | outcome [4] | outcome [5] | Potency [17] | Potency [8] | outcome [10] | outcome [11] | outcome [12] | Potency [14] | Potency [15] | outcome [16] | outcome [18] | outcome [19] | outcome [20]

CCOc1ccccc1OCC1CNCCO1 (stereo not drawn)
inactive: Potency [1] | Potency [2] | Potency [3] | outcome [4] | outcome [5] | Potency [17] | outcome [6] | Potency [8] | outcome [9] | outcome [10] | Potency [13] | Potency [14] | Potency [15] | outcome [16] | outcome [18] | outcome [19] | outcome [20]

— PubChem BioAssay (Tox21)
